Assay outcomes (PubChem BioAssay)
The list is not random: actives were taken first. Their share in the collection is about 2.6%.
Granule exo inh – LAMP-1 surface exposure blockers, TALL-104 cells – cell-based, flow cytometry, MLPCN library, primary screen; 0.66% of 360,000 active; AID 651702, 2012; TALL-104 LAMP-1 surface exposure; cells stimulated with thapsigargin and PMA; inhibition, % at 10 µM;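 active means inhibition above about 55%, limit read from the data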
ABHD5 PLIN5 PPI – ABHD5-PLIN5 interaction inhibitors, primary screen, cell lysate, split luciferase complementation, luminescence | 0.78% of 360,000 active | Split G. princeps luciferase complementation, 4 h | inhibition, % at 4 µM;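 active means inhibition above the mean inhibition across every tested compound plus 3 SD, cut at about 22% in these data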;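 further: 0% = DMSO only wells and the 100% control is not disclosed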
M18AAP inhibitor – PfM18AAP inhibitors, malaria aminopeptidase, primary screen, biochemical, QFRET, recombinant enzyme; H-Glu-NHMec fluorogenic cleavage; 1.2% of 290,000 active; inhibition, % at 7.35 µM;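 active means inhibition above the campaign mean inhibition over all tested compounds plus 3 SD, cut at about 28% in these data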;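 further: 0% = plate median of test compound wells and 100% = 2 mM ZnCl2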
Rce1 inhib – yeast Rce1p protease inhibitors, primary screen, biochemical, fluorescence, cell-free homogeneous | yeast membranes, quenched prenylated peptide cleavage fluorescence | 0.27% of 290,000 active | AID 2563, 2010 | CAAX prenyl protease 2 (Saccharomyces cerevisiae (strain ATCC 204508 / S288c)), Q03530 | calls only;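 active means fall in fluorescence gain of 50% or more versus controls, with final raw signal at or below 3038400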;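 further: plate controls were neutral control wells for no effect and wells lacking membranes for full effect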
Target sequence (Q03530 whole entry, looked up): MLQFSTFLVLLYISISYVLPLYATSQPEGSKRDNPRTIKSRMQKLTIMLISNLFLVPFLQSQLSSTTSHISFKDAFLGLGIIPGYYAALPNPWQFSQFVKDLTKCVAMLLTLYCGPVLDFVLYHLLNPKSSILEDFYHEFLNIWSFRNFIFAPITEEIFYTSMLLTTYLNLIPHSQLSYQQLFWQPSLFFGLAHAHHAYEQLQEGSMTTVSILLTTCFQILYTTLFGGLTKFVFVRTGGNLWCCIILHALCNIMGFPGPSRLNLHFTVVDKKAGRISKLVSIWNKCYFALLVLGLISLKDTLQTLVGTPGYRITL
Platelet DG rel – inhibitors of platelet dense granule secretion, primary screen, cell-based, MLPCN, human platelets; human platelet-rich plasma, SFLLRN dense granule ATP release, luminescence; inhibition, %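 (compounds screened at 7.5 µM in platelet-rich plasma)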; 0.22% of 300,000 active; AID 1663, 2009;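 active means mean replicate score, as percent of positive control, at or above 50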
ABHD5-PLIN5 conf – ABHD5-PLIN5 interaction inhibitors, confirmation, biochemical, luminescence; inhibition, % at 4 µM; 67% of 2,200 active; shares compounds with ABHD5 PLIN5 PPI; AID 651612, 2012; in the data active means inhibition above about 23%;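 further: 0% = DMSO vehicle wells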
HNF4 counter – HNF4 dimerization inhibitors, counter-screen for ABHD5-PLIN5 interaction inhibitor project, biochemical, split-luciferase complementation, luminescence. shares compounds with ABHD5 PLIN5 PPI. inhibition, % at 4 µM. 77% of 2,200 active;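 active means mean inhibition across replicate wells exceeding the computed hit threshold, cut at about 13% in these data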;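 further: light from luciferase halves that rejoin when HNF4 fusion proteins dimerize; 0% = DMSO only wells and the 100% control is not given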
* marks the source's active call; other numbers are inactive results; i = inactive; . = no result shown.

SMILES	Granule exo inh	ABHD5 PLIN5 PPI	M18AAP inhibitor	Rce1 inhib	Platelet DG rel	ABHD5-PLIN5 conf	HNF4 counter
CC1CCN(C(CC(=O)c2ccccc2)C(=O)c2ccccc2)CC1 (stereo not drawn)	3	42*	.	.	.	64*	103*
CN1CCN(c2ccc([N+](=O)[O-])c(Sc3ccccn3)c2)CC1	0	14	4	i	16	.	.
CC1=Nc2ccccc2/C1=C/c1c(O)[nH]c(=O)[nH]c1=O	-4	-14	7	i	-4	.	.
COc1ccc(CC2C(=O)NC(=O)N(c3ccccc3)C2=O)c(OC)c1 (stereo not drawn)	-3	-1	4	i	0	.	.
O=C(O)Cn1cc(/C=C2\C(=O)NC(=O)N(c3ccc(Cl)cc3)C2=O)c2ccccc21	4	36*	26	i	-1	33*	32*
O=C1NC(=O)C(=Cc2ccc(-c3ccc(S(=O)(=O)N4CCOCC4)cc3)o2)C(=O)N1	5	33*	-4	i	-7	91*	93*
COC[C@H]1OC(=O)c2coc3c2[C@@]1(C)C1=C(C3=O)[C@@H]2CCC(=O)[C@@]2(C)C[C@H]1OC(C)=O	-2	26*	.	.	.	8	69*
CC1[C@H]2Cc3ccc(O)cc3[C@]1(C)CCN2C (stereo partly drawn)	-1	15	.	.	.	.	.
Cc1ccc(/C=C2/C(=O)NC(=O)N(CCc3ccc(F)cc3)C2=O)s1	43	-6	-1	i	-4	.	.
CCN1C(=O)/C(=C/c2ccc3c(c2)CCN3CCCCl)C(=O)NC1=S	-5	-13	4	i	-2	.	.
CCOc1ccc(-n2c(O)c(/C=C3\C=Nc4ccccc43)c(=O)[nH]c2=O)cc1	-19	29*	22	i	-3	14	38*
NCCCN1CCN(c2ccccc2)CC1	3	-5	0	i	0	.	.
CN(C)CCCN=Cc1c(O)n(CCc2ccc(F)cc2)c(=O)[nH]c1=O	-2	2	-13	i	-2	.	.
COc1ccc(C(=O)CN2CCOCC2)cc1F	5	31*	16	i	5	-3	9
Cc1ccc(N2C(=O)NC(=O)/C(=C\C=C\c3ccco3)C2=O)cc1	90*	25*	16	i	5	95*	73*
O=C1CC(=O)N(c2ccccc2)C(=O)N1	-4	29*	.	.	.	5	24*
O=C(c1ccc2c(c1)OCO2)C1CCCN(Cc2ccccn2)C1 (stereo not drawn)	-3	1	-1	i	2	.	.
CCC(c1nnnn1C(C)(C)C)N1CCC2(CC1)C(=O)NCN2c1ccccc1 (stereo not drawn)	0	-3	.	.	.	.	.
Cc1cccc(N2C(=O)NC(=O)/C(=C\C=C\c3ccco3)C2=O)c1	28	24*	12	i	-17	93*	70*
Nc1ncnc2c1ncn2[C@@H]1O[C@H](C(=O)NCCc2ccc(F)cc2)[C@@H](O)[C@H]1O	-2	-8	.	.	.	.	.
O=C1NC(=O)N(c2ccccc2)C(=O)/C1=C/C=C/c1ccco1	19	22	24	i	9	.	.
CN1CCCC1CCOC(C)(c1ccccc1)c1ccc(Cl)cc1 (stereo not drawn)	6	25*	.	.	.	33*	17*
Cc1ccc(S(=O)(=O)Oc2ccccc2C=C2C(=O)N(C)C(=O)N(C)C2=O)cc1	-9	35*	6	i	-1	71*	72*
CCOC(=O)[C@]12Cc3cc(OC)ccc3[C@H]1N(C)C(=O)c1cc(OC)ccc12	-7	7	.	.	.	.	.
CN1C(=O)C(=Cc2ccccc2Oc2ccc(Cl)cc2)C(=O)N(C)C1=O	3	32*	4	i	8	55*	52*
